For 1 compound, residual activity results are on record in ChEMBL document CHEMBL2218924, “A broad activity screen in support of a chemogenomic map for kinase signalling research and drug discovery” (Biochem J, 2013).

In assay [1] the target is T1, Ephrin type-B receptor 1 (Homo sapiens) (UniProt P54762).
T1 sequence (whole entry): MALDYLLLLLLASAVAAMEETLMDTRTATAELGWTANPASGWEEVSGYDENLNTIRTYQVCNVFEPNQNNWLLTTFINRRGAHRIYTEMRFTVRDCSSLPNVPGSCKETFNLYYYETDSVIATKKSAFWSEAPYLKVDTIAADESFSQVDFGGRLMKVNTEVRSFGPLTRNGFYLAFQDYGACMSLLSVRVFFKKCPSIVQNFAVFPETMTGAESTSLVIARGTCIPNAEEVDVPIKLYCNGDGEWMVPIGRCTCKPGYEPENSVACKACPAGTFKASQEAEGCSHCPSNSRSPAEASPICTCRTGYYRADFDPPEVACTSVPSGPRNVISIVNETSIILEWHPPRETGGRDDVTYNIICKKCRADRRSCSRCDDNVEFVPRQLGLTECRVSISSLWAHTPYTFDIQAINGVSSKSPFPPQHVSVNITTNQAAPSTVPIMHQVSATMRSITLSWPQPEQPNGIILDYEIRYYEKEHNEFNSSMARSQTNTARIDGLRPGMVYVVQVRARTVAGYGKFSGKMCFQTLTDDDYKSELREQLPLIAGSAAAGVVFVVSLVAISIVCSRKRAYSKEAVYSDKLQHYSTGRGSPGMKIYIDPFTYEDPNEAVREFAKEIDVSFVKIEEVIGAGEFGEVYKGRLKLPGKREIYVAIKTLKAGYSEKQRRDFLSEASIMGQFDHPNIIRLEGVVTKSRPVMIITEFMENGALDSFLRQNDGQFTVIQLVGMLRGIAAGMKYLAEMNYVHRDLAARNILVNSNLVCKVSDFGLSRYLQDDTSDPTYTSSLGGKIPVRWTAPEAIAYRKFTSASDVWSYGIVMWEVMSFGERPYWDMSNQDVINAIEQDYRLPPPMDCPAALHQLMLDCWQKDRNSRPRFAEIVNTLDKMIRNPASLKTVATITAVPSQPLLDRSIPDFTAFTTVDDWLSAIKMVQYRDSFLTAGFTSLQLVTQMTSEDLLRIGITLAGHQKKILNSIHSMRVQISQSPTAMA
The note with it: at 10 µM.

Assay [2] deals with T2, Ephrin type-B receptor 2 (Homo sapiens) (UniProt P29323).
T2 sequence (whole entry): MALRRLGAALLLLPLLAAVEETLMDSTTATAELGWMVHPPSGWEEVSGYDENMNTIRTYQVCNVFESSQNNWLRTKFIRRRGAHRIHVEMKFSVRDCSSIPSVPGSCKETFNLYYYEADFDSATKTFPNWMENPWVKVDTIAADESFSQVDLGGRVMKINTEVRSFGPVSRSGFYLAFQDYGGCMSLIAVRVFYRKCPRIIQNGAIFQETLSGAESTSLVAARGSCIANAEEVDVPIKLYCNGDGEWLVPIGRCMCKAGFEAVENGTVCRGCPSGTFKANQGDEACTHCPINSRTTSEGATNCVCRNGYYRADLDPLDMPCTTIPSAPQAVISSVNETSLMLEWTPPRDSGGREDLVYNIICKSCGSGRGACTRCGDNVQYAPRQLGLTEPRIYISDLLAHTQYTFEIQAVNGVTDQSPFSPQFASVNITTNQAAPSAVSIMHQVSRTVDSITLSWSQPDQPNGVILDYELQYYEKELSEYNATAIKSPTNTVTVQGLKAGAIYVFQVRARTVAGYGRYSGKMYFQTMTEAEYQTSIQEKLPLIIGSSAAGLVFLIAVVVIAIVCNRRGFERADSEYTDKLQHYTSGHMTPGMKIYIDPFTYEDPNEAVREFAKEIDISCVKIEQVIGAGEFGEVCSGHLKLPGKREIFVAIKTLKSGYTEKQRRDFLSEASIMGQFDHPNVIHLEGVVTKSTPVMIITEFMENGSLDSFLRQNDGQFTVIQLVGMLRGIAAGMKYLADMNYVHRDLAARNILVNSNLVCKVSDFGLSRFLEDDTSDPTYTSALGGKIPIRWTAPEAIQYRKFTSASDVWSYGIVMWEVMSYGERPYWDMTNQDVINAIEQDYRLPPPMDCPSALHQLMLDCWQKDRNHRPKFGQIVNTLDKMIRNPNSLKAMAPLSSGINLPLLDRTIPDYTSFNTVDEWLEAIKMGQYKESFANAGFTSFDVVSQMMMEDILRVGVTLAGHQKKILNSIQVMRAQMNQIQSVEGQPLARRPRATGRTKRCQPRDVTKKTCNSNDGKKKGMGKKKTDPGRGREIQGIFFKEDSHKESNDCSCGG
The note with it: at 1 µM.

Assay [3] deals with T2, Ephrin type-B receptor 2 (Homo sapiens). The conditions noted are these: at 10 µM.
Assay [4] addresses T3, Ephrin type-B receptor 3 (Homo sapiens) (UniProt P54753).
T3 sequence (whole entry): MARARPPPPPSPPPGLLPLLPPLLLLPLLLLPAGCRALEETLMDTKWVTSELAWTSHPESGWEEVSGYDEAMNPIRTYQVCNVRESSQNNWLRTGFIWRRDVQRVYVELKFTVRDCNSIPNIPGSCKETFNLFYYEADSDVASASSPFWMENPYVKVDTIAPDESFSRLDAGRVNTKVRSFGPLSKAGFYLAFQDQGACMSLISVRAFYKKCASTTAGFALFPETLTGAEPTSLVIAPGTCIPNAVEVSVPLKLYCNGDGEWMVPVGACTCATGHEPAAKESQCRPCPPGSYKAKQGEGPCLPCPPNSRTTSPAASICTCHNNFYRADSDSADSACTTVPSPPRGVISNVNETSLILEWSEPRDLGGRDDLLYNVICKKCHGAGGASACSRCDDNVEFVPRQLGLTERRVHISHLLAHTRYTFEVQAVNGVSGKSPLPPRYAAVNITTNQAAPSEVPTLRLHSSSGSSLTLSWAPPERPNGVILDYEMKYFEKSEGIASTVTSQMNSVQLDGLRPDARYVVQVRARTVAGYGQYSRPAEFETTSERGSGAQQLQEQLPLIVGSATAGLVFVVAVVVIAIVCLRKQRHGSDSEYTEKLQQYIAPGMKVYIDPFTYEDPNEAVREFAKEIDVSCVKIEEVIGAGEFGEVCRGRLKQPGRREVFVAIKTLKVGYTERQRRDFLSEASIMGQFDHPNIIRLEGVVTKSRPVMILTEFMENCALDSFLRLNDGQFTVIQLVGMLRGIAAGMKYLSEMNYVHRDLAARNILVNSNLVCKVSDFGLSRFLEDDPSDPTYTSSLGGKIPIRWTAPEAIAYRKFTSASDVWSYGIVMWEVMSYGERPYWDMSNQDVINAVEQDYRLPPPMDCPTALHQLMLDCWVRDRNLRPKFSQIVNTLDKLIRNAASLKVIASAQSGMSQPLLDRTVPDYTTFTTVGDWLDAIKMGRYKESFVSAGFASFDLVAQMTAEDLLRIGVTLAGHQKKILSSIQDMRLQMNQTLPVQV
The note with it: at 1 µM.

Assay [5] addresses T3, Ephrin type-B receptor 3 (Homo sapiens). The note with it: at 10 µM.
For assay [6], the target named is T4, Ephrin type-B receptor 4 (Homo sapiens) (UniProt P54760).
T4 sequence (whole entry): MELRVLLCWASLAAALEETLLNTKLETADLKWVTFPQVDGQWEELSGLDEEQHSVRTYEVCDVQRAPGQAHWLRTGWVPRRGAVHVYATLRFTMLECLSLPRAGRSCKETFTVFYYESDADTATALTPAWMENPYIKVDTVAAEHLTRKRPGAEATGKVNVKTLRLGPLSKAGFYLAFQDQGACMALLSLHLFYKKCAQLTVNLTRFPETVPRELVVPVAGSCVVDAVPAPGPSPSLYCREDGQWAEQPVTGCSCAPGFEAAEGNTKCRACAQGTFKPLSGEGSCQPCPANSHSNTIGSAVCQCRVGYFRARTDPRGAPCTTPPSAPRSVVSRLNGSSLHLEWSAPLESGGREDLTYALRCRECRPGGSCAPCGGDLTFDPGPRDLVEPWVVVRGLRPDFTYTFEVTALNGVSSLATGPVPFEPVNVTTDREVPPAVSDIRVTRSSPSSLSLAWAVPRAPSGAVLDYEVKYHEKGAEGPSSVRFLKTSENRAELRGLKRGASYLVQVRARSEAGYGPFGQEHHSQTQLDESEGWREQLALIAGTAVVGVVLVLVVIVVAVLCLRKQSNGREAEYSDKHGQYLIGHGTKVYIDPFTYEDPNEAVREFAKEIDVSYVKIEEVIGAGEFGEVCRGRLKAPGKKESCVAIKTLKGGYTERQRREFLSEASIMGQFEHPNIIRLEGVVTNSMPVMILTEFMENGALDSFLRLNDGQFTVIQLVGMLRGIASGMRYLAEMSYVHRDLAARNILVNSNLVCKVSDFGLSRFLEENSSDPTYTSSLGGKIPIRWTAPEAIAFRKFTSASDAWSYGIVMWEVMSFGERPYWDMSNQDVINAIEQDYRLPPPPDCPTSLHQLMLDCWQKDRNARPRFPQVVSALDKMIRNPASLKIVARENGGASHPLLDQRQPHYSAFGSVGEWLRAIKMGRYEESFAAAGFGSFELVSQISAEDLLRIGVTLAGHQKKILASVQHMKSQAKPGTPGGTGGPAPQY
The conditions noted are these: at 1 µM.

Assay [7] concerns the target T4, Ephrin type-B receptor 4 (Homo sapiens). The conditions noted are these: at 10 µM.
Assay [8] has as its target Receptor tyrosine-protein kinase erbB-4 (Homo sapiens) (UniProt Q15303). The conditions noted are these: at 1 µM.
Assay [9] shares this target. The conditions noted are these: at 10 µM.
In assay [10] the target is Focal adhesion kinase 1 (Homo sapiens) (UniProt Q05397). The conditions noted are these: at 1 µM.
Sequence of Focal adhesion kinase 1 (Homo sapiens) (Q05397 2-1052 limits assumed): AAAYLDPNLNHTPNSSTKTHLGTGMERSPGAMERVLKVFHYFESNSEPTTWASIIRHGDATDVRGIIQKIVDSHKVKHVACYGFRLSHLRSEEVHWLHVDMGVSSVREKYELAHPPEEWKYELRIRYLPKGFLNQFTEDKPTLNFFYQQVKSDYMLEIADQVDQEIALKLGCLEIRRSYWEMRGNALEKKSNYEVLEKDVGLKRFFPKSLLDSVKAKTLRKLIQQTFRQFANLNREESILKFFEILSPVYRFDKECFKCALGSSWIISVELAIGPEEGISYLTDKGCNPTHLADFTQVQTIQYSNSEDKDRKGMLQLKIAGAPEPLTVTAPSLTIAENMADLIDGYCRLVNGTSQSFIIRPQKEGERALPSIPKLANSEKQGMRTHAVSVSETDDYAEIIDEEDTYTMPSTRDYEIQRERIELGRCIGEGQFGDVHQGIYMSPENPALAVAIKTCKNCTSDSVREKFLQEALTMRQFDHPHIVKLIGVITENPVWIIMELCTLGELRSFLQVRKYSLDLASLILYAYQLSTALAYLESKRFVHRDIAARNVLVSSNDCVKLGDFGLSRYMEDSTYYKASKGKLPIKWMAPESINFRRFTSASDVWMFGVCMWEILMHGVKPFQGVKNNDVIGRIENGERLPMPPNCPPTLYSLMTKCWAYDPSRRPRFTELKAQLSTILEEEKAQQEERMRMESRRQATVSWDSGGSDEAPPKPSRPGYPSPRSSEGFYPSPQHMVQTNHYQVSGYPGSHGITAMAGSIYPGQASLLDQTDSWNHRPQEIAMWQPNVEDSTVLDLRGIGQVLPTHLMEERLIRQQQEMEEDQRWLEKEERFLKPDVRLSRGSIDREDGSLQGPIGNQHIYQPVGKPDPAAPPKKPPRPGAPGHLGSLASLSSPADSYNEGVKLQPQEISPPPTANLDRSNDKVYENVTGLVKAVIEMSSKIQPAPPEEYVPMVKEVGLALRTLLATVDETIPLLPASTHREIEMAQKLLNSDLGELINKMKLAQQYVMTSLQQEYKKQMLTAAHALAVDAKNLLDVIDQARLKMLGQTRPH

Sequence of Receptor tyrosine-protein kinase erbB-4 (Homo sapiens) (Q15303 whole entry): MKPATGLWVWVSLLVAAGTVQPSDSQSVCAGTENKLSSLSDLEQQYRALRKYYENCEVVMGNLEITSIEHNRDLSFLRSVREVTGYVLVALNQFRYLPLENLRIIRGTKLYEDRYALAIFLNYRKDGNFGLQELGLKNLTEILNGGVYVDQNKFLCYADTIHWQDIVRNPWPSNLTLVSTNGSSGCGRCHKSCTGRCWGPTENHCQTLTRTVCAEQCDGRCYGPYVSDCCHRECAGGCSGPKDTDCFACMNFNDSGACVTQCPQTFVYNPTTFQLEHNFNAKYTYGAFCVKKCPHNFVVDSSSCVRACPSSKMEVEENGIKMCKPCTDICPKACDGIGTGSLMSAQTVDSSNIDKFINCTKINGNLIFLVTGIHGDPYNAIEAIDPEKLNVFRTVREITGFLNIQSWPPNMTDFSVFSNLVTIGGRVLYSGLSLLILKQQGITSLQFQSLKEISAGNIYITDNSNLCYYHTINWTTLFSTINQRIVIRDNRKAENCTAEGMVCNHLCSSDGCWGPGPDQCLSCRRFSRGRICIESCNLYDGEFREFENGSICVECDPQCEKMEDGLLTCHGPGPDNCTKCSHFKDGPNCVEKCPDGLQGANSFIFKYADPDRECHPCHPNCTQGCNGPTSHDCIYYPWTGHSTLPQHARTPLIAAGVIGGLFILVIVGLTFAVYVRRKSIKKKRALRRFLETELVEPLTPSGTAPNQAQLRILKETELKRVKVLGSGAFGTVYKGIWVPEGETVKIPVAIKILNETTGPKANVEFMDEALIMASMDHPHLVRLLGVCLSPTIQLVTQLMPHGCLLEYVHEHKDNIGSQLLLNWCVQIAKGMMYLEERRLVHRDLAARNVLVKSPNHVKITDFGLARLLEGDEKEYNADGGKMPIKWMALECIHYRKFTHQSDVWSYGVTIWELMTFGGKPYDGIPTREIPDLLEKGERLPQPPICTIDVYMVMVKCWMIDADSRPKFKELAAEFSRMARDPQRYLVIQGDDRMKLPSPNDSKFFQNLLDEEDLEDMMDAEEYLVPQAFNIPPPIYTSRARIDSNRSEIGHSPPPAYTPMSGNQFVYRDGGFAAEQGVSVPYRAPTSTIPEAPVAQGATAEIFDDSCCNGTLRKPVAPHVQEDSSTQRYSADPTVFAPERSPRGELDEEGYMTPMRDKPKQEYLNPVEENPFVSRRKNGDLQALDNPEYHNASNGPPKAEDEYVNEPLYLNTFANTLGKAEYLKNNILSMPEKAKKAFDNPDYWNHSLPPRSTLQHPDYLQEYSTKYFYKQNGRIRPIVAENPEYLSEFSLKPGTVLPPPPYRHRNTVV

With `O=Nc1c(-c2c(O)[nH]c3ccccc23)[nH]c2ccccc12`, the residual activity (commonly the signal under treatment as a percentage of the control signal) is 13% in [1]; 91% in [2]; 13% in assay [3]; 105% (inactive) in assay [4]; 103% in assay [5]; 67% in assay [6]. In addition, the residual activity amounted to 13% in assay [7], 107% in assay [8], 99% in [9] and 39% in assay [10].
